MmCpn inh – inhibitors of Methanococcus maripaludis chaperonin TRiC (MmCpn). 330,000 compounds, 0.031% hits. Potency, µM (doses to about 76.9 µM), for inactives: at the top dose activity, negative = inhibition, hits mostly inhibitors. purified Mm-Cpn ATPase, ADP Transcreener TR-FRET; further: potency means the concentration at half of the fitted maximal effect; nearly all actives have a fitted effect of over 80% in size
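25 nM Mm-CPN + cpd, 10 min 37°C; + 10 uM ATP, 30 min 37°C; buffer 30 mM Tris pH 7.4, 100 mM KCl, 5 mM MgCl2, 1 mM DTT; Transcreener ADP HTRF detection 30 min RT.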
VDR inhibitor – inhibitors of human vitamin D receptor; P11473; VDR-SRC2-3 peptide fluorescence polarization, 2 h; Potency, µM, for the others: max response, negative = inhibition, usual class: inhibitors; 400,000 compounds, 0.93% hits; further: potency means the concentration at half of the fitted maximal effect
Target sequence (P11473 whole entry, looked up): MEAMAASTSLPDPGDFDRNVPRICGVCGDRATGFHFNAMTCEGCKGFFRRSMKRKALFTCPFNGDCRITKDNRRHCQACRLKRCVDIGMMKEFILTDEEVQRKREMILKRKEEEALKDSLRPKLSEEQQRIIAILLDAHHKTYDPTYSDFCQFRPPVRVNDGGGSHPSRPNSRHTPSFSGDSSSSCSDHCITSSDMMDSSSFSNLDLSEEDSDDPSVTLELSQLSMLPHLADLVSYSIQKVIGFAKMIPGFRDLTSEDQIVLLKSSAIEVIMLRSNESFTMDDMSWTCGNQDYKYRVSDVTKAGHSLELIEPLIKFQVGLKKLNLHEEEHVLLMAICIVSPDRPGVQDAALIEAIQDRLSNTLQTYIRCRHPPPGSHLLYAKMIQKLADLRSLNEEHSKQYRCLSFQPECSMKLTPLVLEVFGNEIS
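Reagent solutions, kept cold and dark, are dispensed first; compounds are then pinned in at 23 nl, plates briefly spun, and incubated 2 h at ambient temperature. Inhibition of VDR–SRC2-3 peptide binding is read by fluorescence polarization.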
PLK1 PBD inh – blocks phosphopeptide binding to human PLK1 polo-box domain. AID 720504. P53350. Plk1 PBD binding of FITC phosphopeptide, fluorescence polarization. 360,000 compounds, 2.8% hits. Potency, µM, without a hit: max response, negative = inhibition, hits mostly inhibitors; further: potency means the concentration at half of the fitted maximal effect; series mostly up to about 57 µM; nearly all actives have a fitted effect of over 65% in size
Sfp inh – inhibitors of Bacillus subtilis Sfp phosphopantetheinyl transferase. Q9F4F7. Biochemical Sfp PPTase activity, qHTS. Potency, µM, without a hit: largest response in the series, negative = inhibition, most hits filed as inhibitors. 310,000 compounds, 3.5% hits. AID 1490;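 further: the enzyme is Sfp with the accession as filed and its product quenches rhodamine fluorescence; potency means the concentration at half of the fitted maximal effect; 0% = enzyme reaction without inhibitor and -100% = no enzyme wells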
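Fluorescence-quenching assay with 15 nM Sfp, 5 uM rhodamine-CoA and 12.5 uM BHQ-2-labelled ybbR peptide in pH 7.6 Hepes/MgCl2 buffer. Enzyme was pre-incubated with compound for 15 min at room temperature. Rate was taken from the 30-min fluorescence change (525/598 nm).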
CCT chaperon mod – cytosolic chaperonin activity modulation. purified chaperonin ATPase assay, HTRF ADP detection, 30 min. AID 651819. 360,000 compounds, 0.3% hits. activity change, % (concentration not given with the values), hits read low; in the data active means activity change below about -30%
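Nucleotide hydrolysis assay: TRiC at 20–40 nM final (set by batch activity) with 10 uM ATP, 30 min at 37 °C, in presence of 76 uM compound. Detection by competitive ADP HTRF, 30 min ambient.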
G9a inh – inhibitors of human histone lysine methyltransferase G9a; Q96KQ7; G9a H3K9 monomethylation, AlphaScreen, 2 h; Potency, µM (doses to about 102 µM), for inactives: at the top dose activity, negative = inhibition, hits mostly inhibitors; 350,000 compounds, 8.8% hits; AID 504332; further: potency means the concentration at half of the fitted maximal effect; nearly all actives have a fitted effect of over 75% in size
Target sequence (Q96KQ7 913-1193 limits assumed): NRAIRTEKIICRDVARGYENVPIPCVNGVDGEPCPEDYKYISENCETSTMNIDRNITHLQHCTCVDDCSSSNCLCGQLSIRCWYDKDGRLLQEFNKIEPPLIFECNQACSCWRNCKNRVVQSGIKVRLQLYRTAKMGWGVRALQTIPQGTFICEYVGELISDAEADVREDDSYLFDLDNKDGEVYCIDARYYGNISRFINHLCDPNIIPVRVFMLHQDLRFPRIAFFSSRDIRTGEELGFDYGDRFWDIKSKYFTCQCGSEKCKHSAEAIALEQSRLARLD
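AlphaScreen read-out: biotin-H3K9 peptide (500 nM) methylation by 20 nM enzyme with 20 uM SAM, 2 h at room temperature after 15 min compound preincubation; anti-monomethyl H3K9 antibody plus donor/acceptor beads, 10 min dark.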
* marks the source's active call; other numbers are inactive results; ? = inconclusive; . = no result shown; [ ] = another dose, or the depositor's remark. This is a sample that favours compounds with a hit; in the whole collection about 10% have one here. Unless noted, the call rests on the fitted dose curve; in most records, active means well fitted curve in the direction sought with a large enough effect; inconclusive means small, poorly fitted or top-dose-only effect, or another doubt; inactive means no such curve, though single readings can be large; an effect the other way counts as inactive or inconclusive. Unless noted, on the % scale 0 is the no-effect control and ±100 the full control effect.

SMILES | MmCpn inh | VDR inhibitor | PLK1 PBD inh | Sfp inh | CCT chaperon mod | G9a inh
CCOc1cc(CNC(=O)NC2COc3ccccc3C2)cc(OCC)c1OCC (stereo not drawn) | . | 13.3% | . | . | . | -14.2%[59 µM]
COC(=O)c1c(NC(=O)CN2CCN(C(=O)c3ccco3)CC2)c2c(C)cccc2n1C | -0.3% | -5.4% | -2.4% | 20µM* | -0.4 | ?
C=C1C(=O)OC2CC1C(O)CC(C)=CCCC(C)=CC(O)CC2C (stereo not drawn) | . | ? | -6.8% | . | -0.7 | .
CCOc1ccccc1NC(=S)/C(=C(\[O-])c1ccc2c(c1)OCCO2)[n+]1ccc(CC)cc1 | -2.3% | 44.4% | 21.2µM* | ? | -0.4 | 8.91µM*
O=S(=O)(NCC(c1cccs1)S(=O)(=O)c1ccccc1)c1ccccc1 (stereo not drawn) | . | 2.3% | . | . | . | 5.7%[59 µM]
CCC(C)NC(=O)CSc1nc2ccc(N3CCOCC3)cc2c(=O)n1CCc1ccccc1 (stereo not drawn) | -22.2% | . | . | -14.6% | . | -50.6%[59 µM]
Cc1nc2nc(SCC(=O)O)nn2c(C)c1Cc1c(F)cccc1Cl | 1.0% | -6.6% | -13.6% | 11.6% | 0.5 | 11.2µM*
Cc1cn(-c2cc(NC(=O)c3ccc(C)c(NC(=O)c4cccc(-c5cn[nH]c(=O)c5)c4)c3)cc(C(F)(F)F)c2)cn1 | 3.0% | 12.9% | -9.9% | 16.1% | -0.4 | 14.1µM*
Cc1ccc(/C=C/C(=O)Nc2ccc(S(=O)(=O)Nc3onc(C)c3C)cc2)cc1 | -4.8% | 18.1% | 37.7µM* | 8.1% | -0.1 | ?
CN(Cc1cnccn1)C(=O)CC1C(=O)NCCN1Cc1cccc(F)c1 (stereo not drawn) | 0.2% | 9.6% | -3.7% | -0.7% | -0.1 | .
CCOc1cc(CNc2ccc3[nH]c(=O)[nH]c3c2)ccc1OCC(=O)NC(C)(C)C | -2.4% | 2.5% | -7.8% | ? | 0.0 | 5.01µM*
Cc1ccc2c(c1)c1c(n2CC(O)CNC2CCCCC2)CCCC1 (stereo not drawn) | -0.4% | -1.8% | -28.7% | -12.0% | -0.6 | 39.8µM*
Cc1ccc(-n2cccc2/C=C2/C(=N)N3C(=NC2=O)SN=C3S(C)(=O)=O)cc1Cl | 0.6% | ? | 26.7µM* | 89.1µM* | -0.3 | 50.1µM*
CCN(c1ccccc1)S(=O)(=O)c1ccc(OC)c(NC(=O)c2c(C)noc2C)c1 | -3.4% | -9.1% | -1.7% | . | 1.2 | -38.8%
CCC(C)(C)n1nnnc1C(c1cc2cc(C)cc(C)c2[nH]c1=O)N1CCN(Cc2ccc3c(c2)OCO3)CC1 (stereo not drawn) | 1.8% | -7.5% | -14.1% | 63.1µM* | 2.2 | -3.9%[12.7 µM]
CCN1C(=O)S/C(=C/c2c(OCc3ccc(C(=O)O)cc3)ccc3ccccc23)C1=O | 0.6% | ? | 37.7µM* | ? | -5.9 | 50.1µM*
Cc1ccc(OCC(=O)N2CCN(S(=O)(=O)c3ccc(Cl)cc3)CC2)c([N+](=O)[O-])n1 | 0.8% | 6.7% | -0.2% | -2.1% | 0.3 | 39.8µM*
Cc1csc(NC(=O)CSc2nsc(SCC(=O)Nc3nc(C)cs3)c2C#N)n1 | -1.5% | 16.0% | -13.1% | 4.0% | -4.2 | ?
CCOc1ccc2c(c1)c1nnc(SCC3CCCO3)nc1n2C (stereo not drawn) | -6.0% | -27.1% | 26.7µM* | 24.5% | -3.2 | 15.0%[59 µM]
CC(=O)c1ccc(Nc2c3ccccc3cc3occc23)cc1 | . | 0.0% | . | -15.7% | . | .
CNc1ncncc1-c1ccccc1CN(C)C | . | ? | . | 6.8% | . | -6.9%[0.501 µM]
COC(=O)c1ccc(COc2ccccc2/C=N/Nc2cccc(C(=O)O)c2)cc1 | 3.0% | -5.2% | -23.7% | 1.3% | 1.3 | 25.1µM*
COc1cc(C)c(-c2[nH]ncc2-c2csc(C)n2)c(O)c1 | 2.1% | -12.8% | 29.9µM* | 0.1% | -2.3 | 22.1%[59 µM]
CN(C)N1C(N)=C(C#N)C(c2cccs2)C2=C1CCCC2=O (stereo not drawn) | 0.9% | 0.2% | 29.9µM* | -20.1% | -1.6 | -32.7%
COc1ccc(-c2ccc(=O)n(CC(=O)Nc3ccc(N(C)C)cc3)n2)cc1 | . | 15.8% | . | . | . | 5.01µM*
SMILES | MmCpn inh | VDR inhibitor | PLK1 PBD inh | Sfp inh | CCT chaperon mod | G9a inh
CCOc1ccc(-c2csc(NC(=O)c3cccc(N4C(=O)CCC4=O)c3)n2)cc1 | 2.8% | -3.6% | -6.4% | 1.1% | 1.2 | 12.0%
CC(=O)Nc1ccccc1C(F)(F)F | 0.9% | 15.0% | 5.3% | 18.8% | 0.4 | 0.4%
COc1ccccc1CCNC(=O)C(C)Sc1nc(-c2ccccc2)cc(C(F)(F)F)n1 (stereo not drawn) | . | 1.0% | . | . | . | 7.1%[59 µM]
O=C1CSC(c2ccccc2F)N1 (stereo not drawn) | 1.5% | -1.9% | -16.1% | 0.4% | -3.2 | .
CCc1nc2ccc(C(=O)NCCc3ccc(OC)cc3OC)cc2nc1CC | . | -8.0% | . | . | . | 8.0%[59 µM]
COc1cccc(-n2c(=O)[nH]cc(C(=O)Nc3ccc(NC(C)=O)cc3)c2=O)c1 | -0.6% | -10.4% | -9.8% | -1.0% | 0.6 | 44.7µM*
Cc1ccc(C)n1-c1ccc(C(=O)NN)cc1 | -4.8% | ? | 2.99µM* | -1.2% | 2.1 | 45.1%[59 µM]
O=C(NCC12CC3CC(CC(C3)C1)C2)c1cc2nc(-c3ccc(F)cc3)cc(C(F)(F)F)n2n1 | . | 8.5% | . | . | . | -2.9%[59 µM]
COc1cccc(/C=C2\SC(=S)N(N3C(=O)CCCC3=O)C2=O)c1 | 0.1% | -2.4% | -14.9% | 0.6% | -3.4 | 22.4µM*
COc1ccccc1NC(=O)NCc1cccn1Cc1ccccc1 | . | 3.0% | . | . | . | -47.6%[59 µM]
CCc1ccc2oc(C(=O)NCC(c3ccc(Cl)cc3)N3CCOCC3)c(C)c2c1 (stereo not drawn) | . | 4.7% | . | . | . | -21.3%[59 µM]
NC(=O)c1ccc(NC(=O)CCC(=O)c2cccs2)cc1 | -3.5% | 13.6% | -13.2% | 4.3% | 0.9 | 50.1µM*
S=c1nccc(-c2ccc(Cl)cc2)[nH]1 | -1.1% | ? | 1.5µM* | -10.6% | 2.9 | -31.1%
FC(F)(F)c1nc2cc3nc4ccccc4[nH]c3cc2n1 | ? | ? | 0.8% | 1.6% | 0.4 | 39.8µM*
COc1cccc([C@H](O)Cn2cc(-c3cccc(CON=C(C)C)c3)nn2)c1 | . | . | . | 13.6% | . | .
O=c1/c(=C/c2ccc(O)c([N+](=O)[O-])c2)sc2nc3ccccc3n12 | 1.9% | 16.6% | ? | 2.6% | 1.1 | ?
O=C(O)CCN1CCc2ccccc2C1c1ccncc1 (stereo not drawn) | 0.9% | 0.8% | -2.2% | 0.3% | -0.1 | 50.1µM*
COc1ccc(NC(=O)CN(C)C(=O)c2cc3c(s2)CCC3)cc1 | 0.6% | 4.3% | 7.52µM* | . | -0.3 | 12.6µM*
